According to the antibiotic and cytotoxicity screens of Wong et al. (2023):
In all, about 39,000 compounds went through this assay and about 3,300 (8.5%) were called active. Shown is part of a subset that was picked to be rich in actives.

These compounds were tested on HepG2 (assay: cytotoxicity call (relative viability < 0.9)). Conditions: 10 µM.

With `Nc1nnc(C(=O)N2CCCCC2)[nH]1` as the compound, how does the cytotoxicity call read?
The cytotoxicity call was “inactive”.

With `COc1ccc(S(=O)(=O)Nc2ccc3c(c2)CC(=O)N([C@@H](C)CO)C[C@@H](C)[C@@H](CN(C)Cc2ccc(C(=O)O)cc2)O3)cc1` as the compound, how does the cytotoxicity call read?
The cytotoxicity call was “inactive”.

How did the cytotoxicity call turn out when `CC(=O)N(C)C[C@H]1Oc2ncc(C#C[C@@H](C)O)cc2C(=O)N([C@H](C)CO)C[C@H]1C` was run?
The cytotoxicity call was “inactive”.

With `C=CCN1C(=O)[C@]2(O[C@H](CCO)[C@@H]([Si](C)(C)c3ccc(OC)cc3)[C@@H]2C)c2cc(NC(=O)[C@H](C)O)ccc21` as the compound, how does the cytotoxicity call read?
Its cytotoxicity call is “inactive”.

`Cc1nc(CCO)cs1` was tested. Which cytotoxicity call did it give?
Its cytotoxicity call is “inactive”.

Which cytotoxicity call does the source give for `CCS(=O)(=O)N1CC[C@]2(CC1)CN([C@@H](CO)c1c2c2ccc(cc2n1C)OC)C(=O)c1cccc(c1)F` here?
Its cytotoxicity call is “inactive”.

With `CC(C)NC(=O)Nc1ccc2c(c1)CC(=O)N([C@@H](C)CO)C[C@@H](C)[C@@H](CN(C)C(=O)Nc1ccc3c(c1)OCO3)O2` as the compound, how does the cytotoxicity call read?
The cytotoxicity call was “inactive”.

`COc1ccc(NC(=O)Nc2ccc3c(c2)C(=O)N([C@@H](C)CO)C[C@@H](C)[C@H](CN(C)S(C)(=O)=O)O3)cc1` was tested. Which cytotoxicity call did it give?
The cytotoxicity call was “inactive”.

For `C[C@@H]1CCCCO[C@@H](CN(C)C(=O)Nc2ccc(F)cc2)[C@H](C)CN([C@H](C)CO)C(=O)c2cc(NC(=O)C3CCCCC3)ccc2O1`, which cytotoxicity call is on record?
The cytotoxicity call was “inactive”.

With `C[C@@H]1CN([C@H](C)CO)C(=O)c2cc(NC(=O)CCC(F)(F)F)ccc2O[C@@H]1CN(C)Cc1ccc(Oc2ccccc2)cc1` as the compound, how does the cytotoxicity call read?
The cytotoxicity call was “inactive”.

How did the cytotoxicity call turn out when `CN1CCN(C2=Nc3ccccc3Oc3ccc(Cl)cc32)CC1.O=C(O)CCC(=O)O` was run?
The cytotoxicity call was “inactive”.

Which cytotoxicity call does the source give for `Cc1ccc(S(=O)(=O)Nc2ccc3c(c2)C(=O)N([C@@H](C)CO)C[C@H](C)[C@@H](CN(C)C(=O)C2CCCCC2)OCCCC[C@H](C)O3)cc1` here?
Its cytotoxicity call is “inactive”.

Which cytotoxicity call does the source give for `C[C@H]1CN([C@@H](C)CO)C(=O)Cc2cc(NC(=O)Cc3ccccc3)ccc2O[C@@H]1CN(C)Cc1ccc(C(F)(F)F)cc1` here?
Its cytotoxicity call is “inactive”.

With `C[C@@H]1CN([C@H](C)CO)C(=O)c2cc(NC(=O)C3CCCCC3)ccc2O[C@@H](C)CCCCO[C@@H]1CN(C)Cc1ccc2c(c1)OCO2` as the compound, how does the cytotoxicity call read?
Its cytotoxicity call is “active”.

For `CN1[C@@H]2c3ccc(-c4ccccc4)c(=O)n3C[C@H]1[C@H](CO)[C@H]2C(=O)NCCCN1CCOCC1`, which cytotoxicity call is on record?
Its cytotoxicity call is “inactive”.

With `NC(=O)[C@@H]1[C@H]2C(=O)O[C@H](c3ccccc3)[C@H](c3ccccc3)N2[C@H](c2ccc(OCCO)cc2)[C@@]12C(=O)Nc1ccc(C#CC3=CCCCC3)cc12` as the compound, how does the cytotoxicity call read?
Its cytotoxicity call is “inactive”.

With `O=C(O)[C@]1(O)C[C@H](O)[C@@H](O)[C@@H](O)C1` as the compound, how does the cytotoxicity call read?
The cytotoxicity call was “inactive”.

How did the cytotoxicity call turn out when `C[C@H](CO)N1C[C@H](C)[C@H](CN(C)Cc2ccc(C(F)(F)F)cc2)Oc2ccc(NS(=O)(=O)c3ccc(Cl)cc3)cc2CC1=O` was run?
Its cytotoxicity call is “active”.

How did the cytotoxicity call turn out when `C[C@@H]1CCCCO[C@@H](CN(C)S(=O)(=O)c2ccc(Cl)cc2)[C@H](C)CN([C@@H](C)CO)C(=O)c2cc(NC(=O)Nc3ccc4c(c3)OCO4)ccc2O1` was run?
The cytotoxicity call was “inactive”.

`C/C=C/c1ccc2c(c1)O[C@H](CN(C)S(=O)(=O)c1ccc(F)cc1)[C@H](C)CN([C@H](C)CO)S2(=O)=O` was tested. Which cytotoxicity call did it give?
The cytotoxicity call was “inactive”.

For `C[C@H](CO)N1C[C@H](C)[C@H](CN(C)C(=O)Nc2ccc(C(F)(F)F)cc2)Oc2ccc(NC(=O)Nc3cccc4ccccc34)cc2CC1=O`, which cytotoxicity call is on record?
Its cytotoxicity call is “inactive”.

Which cytotoxicity call does the source give for `Cc1ccc(S(=O)(=O)Nc2ccc3c(c2)CC(=O)N([C@@H](C)CO)C[C@H](C)[C@H](CN(C)Cc2ccc(-c4ccccc4)cc2)O3)cc1` here?
Its cytotoxicity call is “inactive”.

`C[C@@H]1CN([C@@H](C)CO)C(=O)Cc2cc(NS(=O)(=O)c3ccc(F)cc3)ccc2O[C@@H]1CN(C)CC1CC1` was tested. Which cytotoxicity call did it give?
The cytotoxicity call was “inactive”.

With `C[C@@H]1CCCCO[C@@H](CN(C)Cc2ccc(Cl)c(Cl)c2)[C@@H](C)CN([C@H](C)CO)C(=O)c2cc(NC(=O)c3ccccc3)ccc2O1` as the compound, how does the cytotoxicity call read?
Its cytotoxicity call is “inactive”.

Which cytotoxicity call does the source give for `C[C@H](CO)N1C[C@H](C)[C@H](CN(C)Cc2ccc(Cl)c(Cl)c2)OCc2ccccc2-c2c(n(C)c3ccccc23)C1=O` here?
Its cytotoxicity call is “active”.

How did the cytotoxicity call turn out when `C[C@@H]1CCCCO[C@H](CN(C)Cc2ccc(C(F)(F)F)cc2)[C@H](C)CN([C@H](C)CO)C(=O)c2cc(NC(=O)c3ccncc3)ccc2O1` was run?
The cytotoxicity call was “inactive”.

How did the cytotoxicity call turn out when `C[C@H]1CN([C@@H](C)CO)C(=O)c2cc(NC(=O)Nc3ccccc3)ccc2O[C@H]1CN(C)Cc1ccc(Cl)c(Cl)c1` was run?
The cytotoxicity call was “active”.

`COc1ccc(S(=O)(=O)Nc2ccc3c(c2)C(=O)N([C@H](C)CO)C[C@H](C)[C@@H](CN(C)Cc2ccc(Cl)c(Cl)c2)O3)cc1` was tested. Which cytotoxicity call did it give?
The cytotoxicity call was “inactive”.

How did the cytotoxicity call turn out when `C[C@@H]1CN([C@H](C)CO)C(=O)Cc2cc(NC(=O)Nc3ccccc3)ccc2O[C@@H]1CN(C)Cc1ccc(Oc2ccccc2)cc1` was run?
Its cytotoxicity call is “active”.

For `C[C@@H]1CCCCO[C@H](CN(C)C(=O)Cc2ccccc2)[C@@H](C)CN([C@@H](C)CO)C(=O)c2cc(NC(=O)Nc3ccc(C(F)(F)F)cc3)ccc2O1`, which cytotoxicity call is on record?
Its cytotoxicity call is “inactive”.

`COc1ccc(C#Cc2cccc(-c3nc(C(=O)N[C@@H]4CCN(Cc5ccccc5)C4)cc4c3[C@@H](CCO)N(S(=O)C(C)(C)C)C4)c2)cc1OC` (some centres not stated) was tested. Which cytotoxicity call did it give?
Its cytotoxicity call is “inactive”.

How did the cytotoxicity call turn out when `C[C@H]1CCCCO[C@@H](CN(C)C(=O)NC2CCCCC2)[C@@H](C)CN([C@@H](C)CO)C(=O)c2cc(NC(=O)CCC(F)(F)F)ccc2O1` was run?
Its cytotoxicity call is “inactive”.

For `CCCOC(=S)N[C@H]1OC[C@@H](O)[C@@H](O)[C@@H]1O`, which cytotoxicity call is on record?
The cytotoxicity call was “inactive”.

For `CC(Cc1ccc(O)c(O)c1)C(C)Cc1ccc(O)c(O)c1` (configuration not stated), which cytotoxicity call is on record?
Its cytotoxicity call is “inactive”.

For `NC(=O)[C@H]1C[C@@H]2C=C[C@H]1C2`, which cytotoxicity call is on record?
The cytotoxicity call was “inactive”.
